Source: PubChem BioAssay
Hits are enriched below; roughly 4% of the tested compounds scored in any of these assays.
rat GALR2 ag: GALR2 (rat) receptor agonism. 16,000 tested, 0.5% active. cell-based GALR2 agonist screen. activation, % at 10 µM. O08726; in the data active = activation above about 15%
Target sequence (O08726 whole entry, looked up): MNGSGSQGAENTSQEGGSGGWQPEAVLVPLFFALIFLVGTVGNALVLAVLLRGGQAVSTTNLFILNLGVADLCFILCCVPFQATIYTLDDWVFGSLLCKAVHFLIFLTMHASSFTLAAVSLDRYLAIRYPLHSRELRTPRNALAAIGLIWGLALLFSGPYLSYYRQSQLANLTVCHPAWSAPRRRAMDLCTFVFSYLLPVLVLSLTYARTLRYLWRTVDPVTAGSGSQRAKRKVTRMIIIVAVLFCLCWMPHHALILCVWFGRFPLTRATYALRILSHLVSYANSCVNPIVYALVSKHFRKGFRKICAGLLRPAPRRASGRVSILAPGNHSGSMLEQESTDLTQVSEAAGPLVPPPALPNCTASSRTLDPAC
NOTCH ag: agonists of NOTCH signaling; 15,000 tested, 0.4% active; AID 434982; activation, % at 2.5 µM; NOTCH signaling luciferase reporter cells, luminescence; in the data active = activation above about 2.2%
Luminol counter: quenches luminol chemiluminescence in Nox1 counter-screen | AID 1823 | 16,000 tested, 0.4% active | HRP/luminol/H2O2 chemiluminescence counterscreen | inhibition, % at 6.7 µM; also: reference of the scale not given here
S1P1 ag: S1P1 (human) receptor agonism; activation, % at 4.5 µM; AID 1044; S1P1 agonist cell-based reporter assay; 16,000 tested, 1.5% active; in the data active = activation above about 80%
PME-1 Maybr inh: inhibitors of human PME-1 in Maybridge library | recombinant PME-1, FP-Rh probe fluorescence polarization | Q9Y570 | AID 2291 | inhibition, % at 9 µM | 16,000 tested, 0.5% active; in the data active = inhibition above about 30%
Nox1 inh: inhibitors of human NADPH oxidase 1 (Nox1); Q9Y5S8; HT29 cells, luminol chemiluminescence ROS; inhibition, % at 6.7 µM; 16,000 tested, 0.81% active
* = called active by the depositor; nt = not tested or not shown. Rule as the data show it, unless noted: active = inhibition above about 75%; inactive = the rest.

SMILES	rat GALR2 ag	NOTCH ag	Luminol counter	S1P1 ag	PME-1 Maybr inh	Nox1 inh
CCOc1cc(N2CCOCC2)c(OCC)cc1NS(=O)(=O)c1ccccc1	-2.8	-0.4	15.4	8.9	17.2	102.7*
O=c1[nH]nc(N2CCSCC2)[nH]1	-3.9	0.7	-4.8	-0.5	3.4	89.2*
O=[N+]([O-])c1cc(C(F)(F)F)cc([N+](=O)[O-])c1N1CCSCC1	-4.6	0.0	-1.6	98.8*	6.2	1.7
O=C1c2cccc3c(Sc4ccccc4)ccc(c23)C(=O)N1NCCO	-1.0	0.0	-6.4	1.7	11.0	16.9
CC(=O)N[C@@H]1[C@@H](O)[C@H](O)[C@@H](CO)O[C@@H]1O	-5.5	0.1	-7.0	17.2	8.5	0.0
O=S(=O)(Nc1ccc(F)c(Cl)c1)c1cc(Br)c(Br)s1	-9.7	0.8	0.9	89.7*	6.6	27.8
O=S(=O)(NCCSCc1csc2ccc(Cl)cc12)c1ccc(Cl)cc1	-5.3	-0.8	4.1	90.0*	24.8	-48.1
FC(F)(F)Oc1ccc(OCc2n[nH]c(=S)n2-c2ccc(Cl)cc2)cc1	-7.5	nt	7.0	-22.8	-3.5	-82.5
Nc1nc(-c2ccc3c(c2)OCCCO3)cc(C(F)(F)F)n1	-5.7	-0.8	-1.3	76.5	1.9	-22.1
O=[N+]([O-])c1c(N2CCOCC2)ccc2nsnc12	55.5*	-0.3	6.0	-2.1	5.4	23.7
CCOC(=O)/C(C#N)=C/c1ccc(OC)c(OC)c1	-2.2	0.3	3.4	-3.6	-1.2	-9.9
O=C(NCc1cccs1)Nc1csc([N+](=O)[O-])c1	-9.3	0.0	-2.7	-1.3	3.7	-15.2
CC(C)N(Cc1ccccc1)S(=O)(=O)c1ccc2c(c1)CCO2	-8.3	-0.5	-1.1	15.2	0.6	3.4
N#C/C(=N\Nc1cccc(C(F)(F)F)c1)S(=O)(=O)c1ccsc1	-10.0	-0.6	7.3	97.0*	5.7	-3.7
CSC1=NS(=O)(=O)c2c(C)nn(C)c2S1	-4.0	0.1	21.2	15.7	6.4	88.9*
CCSc1ccc2c3c(cccc13)C(=O)N(Cc1ccccc1)C2=O	128.0*	-0.1	-0.7	-31.2	-5.0	19.7
Oc1[nH]c2ccccc2c1N=Nc1nnc(-c2ccccc2)c(-c2ccccc2)n1	-7.5	nt	1.8	96.2*	-2.3	5.0
N#C/C(=N\Nc1cccc(C(F)(F)F)c1)C(=O)c1csc(-c2cccnc2)n1	-6.8	nt	8.8	72.6	11.8	43.6
CCN(CC)c1ccc(NC(=O)C2CCCCC2)c(N(CC)CC)n1	-11.4	-0.1	5.3	-5.3	1.9	75.0*
Nc1ccc(C(F)(F)F)cc1N	-7.8	-0.2	-2.2	3.8	2.7	-32.4
N#C/C(N=Cc1ccc(Cl)cc1)=C(\C#N)NC(=O)Nc1ccc(OC(F)(F)F)cc1	-12.7	0.0	-1.9	100.5*	-37.0	60.2
c1ccc(-c2[nH]c3ccccc3c2-c2ccccc2)cc1	-8.5	-0.4	-4.3	-13.8	14.1	-19.6
O=C(NNc1c([N+](=O)[O-])cc(C(F)(F)F)cc1[N+](=O)[O-])c1ccco1	-7.8	-0.9	-0.3	31.8	1.7	89.4*
CS(=O)(=NC(=O)c1ccc(OC(F)(F)F)cc1)c1ccccc1 (configuration not stated)	-10.7	0.1	-5.7	10.3	4.9	14.3
O=C(NNC(=O)Nc1ccc(OC(F)(F)F)cc1)Nc1ccc(OC(F)(F)F)cc1	-6.2	-0.2	1.6	-12.2	-30.5	-32.8
SMILES	rat GALR2 ag	NOTCH ag	Luminol counter	S1P1 ag	PME-1 Maybr inh	Nox1 inh
CCOC(=O)C1(C(=O)OCC)CCC(=NO)CC1	-4.1	-5.8	-1.4	-3.6	1.1	-50.2
CC(C)(C)CN/C(C#N)=C(\N)C#N	2.5	-0.9	2.7	106.1*	2.2	-60.7
Cc1ccc(C(=N)N)cc1F	-5.9	-0.5	0.8	-7.5	-2.0	-41.9
C/C(=N\NC(=S)NC(C)(C)C)c1sc(-c2ncc(C(F)(F)F)cc2Cl)nc1C	18.8*	-1.1	7.3	-22.5	2.0	-16.8
CN(C)C(=O)c1cc(-c2ccccc2)c(C(F)(F)F)s1	-3.2	-0.1	-6.8	35.3	8.1	14.0
Cc1cc(N=Nc2cccc(C(F)(F)F)c2)ccc1N	-12.2	0.8	2.7	100.7*	20.6	-39.4
CCCc1c(C(=O)Nc2ccc3ccccc3n2)cnn1-c1ccccc1	-5.8	0.1	-5.2	96.1*	5.9	0.0
COc1ccc2nonc2c1	139.0*	-1.0	0.7	-1.5	-1.8	-44.9
Cn1ccnc1Sc1cnc(=S)[nH]c1-c1ccc(Cl)cc1	1.5	-0.5	-0.4	11.8	-1.0	-11.3
CCCc1c(C(=O)Nc2ncn[nH]2)cnn1-c1ccccc1	-1.1	-0.2	-6.8	13.7	9.1	9.4
Cc1cc(-c2nnc(C(F)(F)F)o2)ccc1NC(=O)c1cccs1	-6.6	-0.6	-2.8	-5.4	1.5	-1.6
O=S(=O)(c1cc(Br)c(Br)s1)N1CCCCC1	-3.5	0.1	4.1	34.2	2.0	-6.7
NC(=O)N1CCCCC/C1=N\O	-8.1	-0.5	13.7	-3.5	-0.7	0.6
FC(F)(F)Oc1ccc(-c2noc(-c3ccno3)n2)cc1	-6.3	0.5	-1.4	90.9*	-1.8	-5.8
Nc1nc(-c2ccc3c(c2)CCC3)cc(C(F)(F)F)n1	-6.4	2.2	-8.3	83.0*	4.4	5.3
Nc1ncnc(SCc2nc(-c3ccc(OC(F)(F)F)cc3)no2)n1	-7.4	-1.1	-0.4	3.6	-3.8	17.6
CC1COC(c2cccc([N+](=O)[O-])c2)N1 (configuration not stated)	-3.4	-0.6	-3.3	10.8	8.6	18.6
CCOC(=O)c1sc(N/N=C/c2cccs2)c2c1CC(C)(C)CC2=O	19.3*	0.1	2.6	3.1	12.6	55.9
O=S(=O)(O)c1ccc2[nH]c(=S)[nH]c2c1	60.3*	-0.9	7.4	0.5	3.2	-69.3
CCOC(=O)Cn1c(=O)c2ccsc2c2c(C#N)c(SC)sc21	139.3*	-0.2	-0.3	-15.2	3.7	-41.0
COc1cccc(NC(=S)NNc2ccc([N+](=O)[O-])cc2)c1	-9.9	-0.7	10.5	-5.1	4.2	98.0*
Cc1noc(C)c1S(=O)(=O)N(Cc1ccccc1)C(C)C	47.0*	-0.2	0.1	3.3	-44.2	-22.3
FC(F)(F)c1cnc(N2CCN(C(=S)NC3CC4C=CC3C4)CC2)c(Cl)c1 (configuration not stated)	-4.7	-0.3	3.9	24.3	-19.4	-29.7
COc1ccc(OC)c(/C=C(\C#N)C(N)=O)c1	-4.5	-0.4	2.4	92.4*	2.1	-91.8
CSC1=NCCCN1C(=O)c1nn(-c2ccccc2)nc1C	-7.7	0.9	-5.7	-11.1	3.5	9.5
O=C(Nc1ccccc1)OCc1cc(-c2ccccc2)c(C(F)(F)F)s1	-9.9	-0.1	-1.3	93.8*	-21.9	-9.2
Cc1oc(-c2ccc(Cl)cc2)cc1-c1ccn[nH]1	-4.2	-0.4	-2.8	7.8	5.7	-1.1
CN(C)c1cc(-c2cc(OCC(F)(F)F)ccc2OCC(F)(F)F)oc(=O)c1Cl	-8.1	-0.5	1.0	3.8	10.6	-26.7
COc1ccc(Oc2cccc(F)c2C#N)cc1	-7.6	-0.1	-0.5	18.4	3.3	-12.4
